From PubChem BioAssay AID1159580 (chemical genetic matrix, 2015)
Screen size: about 5,500 compounds; about 2,000 (36%) were called active. Inconclusive results (about 18%) are left out. Rule as the data show it: active = normalized growth mostly below about 0.91 (no sharp cut-off); inconclusive = no clear call, values can overlap the other calls; inactive = mostly above about 0.92. The list shows a part of the results.

Assay: chemical genetic growth profiling, strain panel (AID 1159580);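 also: tested at 20 µM; growth read once vehicle control cultures reached saturation at 30 °C; 1 = growth at the plate median or of vehicle wells; lower values mean less growth of the strain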
Conditions: growth OD

Measured: normalized growth

CN1CCC[C@H]1c1cccnc1
inactive: S. cerevisiae deletion strains, locus YJR075W, strain HOC1, stronger effect = lower value 0.999 | S. cerevisiae deletion strains, locus YKL009W, strain mrt4, stronger effect = lower value 0.975 | S. cerevisiae deletion strains, locus YKL068W, stronger effect = lower value 0.983 | S. cerevisiae deletion strains, locus YKL085W, strain MDH1 (second series), stronger effect = lower value 0.984 | S. cerevisiae deletion strains, locus YKL085W, strain MDH1, stronger effect = lower value 0.984 | S. cerevisiae deletion strains, locus YKL160W, strain elf1, stronger effect = lower value 1.01 | S. cerevisiae deletion strains, locus YKL190W, strain CNB1, stronger effect = lower value 1 | S. cerevisiae deletion strains, locus YKR001C, strain vps1, stronger effect = lower value 0.986 | S. cerevisiae deletion strains, locus YKR026C, strain gcn3, stronger effect = lower value 1.04 | S. cerevisiae deletion strains, locus YKR091W, strain srl3, stronger effect = lower value 1.02 | S. cerevisiae deletion strains, locus YLL001W, strain dnm1, stronger effect = lower value 1.05 | S. cerevisiae deletion strains, locus YLL026W, stronger effect = lower value 1.02 | S. cerevisiae deletion strains, locus YLL041C, strain sdh2, stronger effect = lower value 1.02 | S. cerevisiae deletion strains, locus YLR027C, strain aat2, stronger effect = lower value 1.01 | S. cerevisiae deletion strains, locus YLR039C, strain RIC1, stronger effect = lower value 0.981 | S. cerevisiae deletion strains, locus YLR058C, strain SHM2, stronger effect = lower value 0.987 | S. cerevisiae deletion strains, locus YLR102C, strain apc9, stronger effect = lower value 0.995 | S. cerevisiae deletion strains, locus YLR113W, strain HOG1, stronger effect = lower value 0.921 | S. cerevisiae deletion strains, locus YLR221C, strain rsa3, stronger effect = lower value 1.04 | S. cerevisiae deletion strains, locus YLR258W, strain gsy2, stronger effect = lower value 1.02 | S. cerevisiae deletion strains, locus YLR262C, strain YPT6 (second series), stronger effect = lower value 1.04 | S. cerevisiae deletion strains, locus YLR262C, strain YPT6, stronger effect = lower value 1.01 | S. cerevisiae deletion strains, locus YLR268W, strain sec22, stronger effect = lower value 1 | S. cerevisiae deletion strains, locus YLR320W, strain mms22, stronger effect = lower value 1.03 | S. cerevisiae deletion strains, locus YLR330W, strain CHS5, stronger effect = lower value 0.987 | S. cerevisiae deletion strains, locus YLR342W, strain FKS1 (second series), stronger effect = lower value 0.976 | S. cerevisiae deletion strains, locus YLR342W, strain FKS1, stronger effect = lower value 1.02 | S. cerevisiae deletion strains, locus YLR357W, strain rsc2, stronger effect = lower value 1.04 | S. cerevisiae deletion strains, locus YLR370C, strain arc18, stronger effect = lower value 1.03 | S. cerevisiae deletion strains, locus YLR371W, strain rom2, stronger effect = lower value 0.99 | S. cerevisiae deletion strains, locus YLR384C, strain iki3, stronger effect = lower value 1.04 | S. cerevisiae deletion strains, locus YLR418C, strain cdc73, stronger effect = lower value 1.02 | S. cerevisiae deletion strains, locus YML016C, strain PPZ1, stronger effect = lower value 0.99 | S. cerevisiae deletion strains, locus YML032C, strain rad52, stronger effect = lower value 0.999 | S. cerevisiae deletion strains, locus YML120C, strain ndi1, stronger effect = lower value 1.03 | S. cerevisiae deletion strains, locus YML124C, strain tub3, stronger effect = lower value 0.992 | S. cerevisiae deletion strains, locus YMR058W, strain fet3, stronger effect = lower value 1.03 | S. cerevisiae deletion strains, locus YMR078C, strain ctf18, stronger effect = lower value 0.979 | S. cerevisiae deletion strains, locus YMR125W, strain sto1, stronger effect = lower value 1.05 | S. cerevisiae deletion strains, locus YMR129W, stronger effect = lower value 1.04 | S. cerevisiae deletion strains, locus YMR205C, strain PFK2, stronger effect = lower value 1.03 | S. cerevisiae deletion strains, locus YMR223W, strain ubp8, stronger effect = lower value 0.978 | S. cerevisiae deletion strains, locus YMR231W, strain pep5, stronger effect = lower value 1.03 | S. cerevisiae deletion strains, locus YMR263W, strain SAP30, stronger effect = lower value 1.02 | S. cerevisiae deletion strains, locus YMR307W, strain GAS1, stronger effect = lower value 0.946 | S. cerevisiae deletion strains, locus YNL067W, strain RPL9B, stronger effect = lower value 1.02 | S. cerevisiae deletion strains, locus YNL071W, strain lat1, stronger effect = lower value 1.04 | S. cerevisiae deletion strains, locus YNL128W, strain TEP1, stronger effect = lower value 1.02 | S. cerevisiae deletion strains, locus YNL153C, strain GIM3, stronger effect = lower value 1.02 | S. cerevisiae deletion strains, locus YNL183C, strain NPR1, stronger effect = lower value 0.938 | S. cerevisiae deletion strains, locus YNL209W, strain ssb2, stronger effect = lower value 1.03 | S. cerevisiae deletion strains, locus YNL233W, strain BNI4, stronger effect = lower value 1.01 | S. cerevisiae deletion strains, locus YNL248C, strain rpa49, stronger effect = lower value 1.03 | S. cerevisiae deletion strains, locus YNL250W, strain rad50, stronger effect = lower value 0.988 | S. cerevisiae deletion strains, locus YNL271C, strain bni1, stronger effect = lower value 0.985 | S. cerevisiae deletion strains, locus YNL298W, strain CLA4, stronger effect = lower value 1 | S. cerevisiae deletion strains, locus YNL307C, strain MCK1, stronger effect = lower value 1 | S. cerevisiae deletion strains, locus YNL322C, strain KRE1 (second series), stronger effect = lower value 1.04 | S. cerevisiae deletion strains, locus YNL322C, strain KRE1, stronger effect = lower value 0.992 | S. cerevisiae deletion strains, locus YNR049C, strain mso1, stronger effect = lower value 1.02 | S. cerevisiae deletion strains, locus YNR052C, strain pop2, stronger effect = lower value 0.972 | S. cerevisiae deletion strains, locus YOL006C, strain TOP1, stronger effect = lower value 0.988 | S. cerevisiae deletion strains, locus YOL012C, strain htz1 1.12 | S. cerevisiae deletion strains, locus YOL147C, strain pex11, stronger effect = lower value 0.996 | S. cerevisiae deletion strains, locus YOR001W, strain rrp6, stronger effect = lower value 1.02 | S. cerevisiae deletion strains, locus YOR061W, strain CKA2, stronger effect = lower value 0.999 | S. cerevisiae deletion strains, locus YOR069W, strain VPS5, stronger effect = lower value 0.988 | S. cerevisiae deletion strains, locus YOR070C, strain gyp1, stronger effect = lower value 1.02 | S. cerevisiae deletion strains, locus YOR080W, strain dia2, stronger effect = lower value 1.03 | S. cerevisiae deletion strains, locus YOR083W, strain WHI5, stronger effect = lower value 1.02 | S. cerevisiae deletion strains, locus YOR106W, strain vam3, stronger effect = lower value 1.07 | S. cerevisiae deletion strains, locus YOR136W, strain idh2, stronger effect = lower value 0.988 | S. cerevisiae deletion strains, locus YOR144C, strain elg1, stronger effect = lower value 0.993 | S. cerevisiae deletion strains, locus YOR184W, strain ser1, stronger effect = lower value 0.959 | S. cerevisiae deletion strains, locus YOR231W, strain MKK1, stronger effect = lower value 0.952 | S. cerevisiae deletion strains, locus YOR265W, strain rbl2, stronger effect = lower value 1.03 | S. cerevisiae deletion strains, locus YOR270C, strain vph1, stronger effect = lower value 1.12 | S. cerevisiae deletion strains, locus YOR290C, strain snf2, stronger effect = lower value 1.02 | S. cerevisiae deletion strains, locus YOR316C, strain cot1, stronger effect = lower value 0.989 | S. cerevisiae deletion strains, locus YPL051W, strain arl3, stronger effect = lower value 1.01 | S. cerevisiae deletion strains, locus YPL055C, strain LGE1, stronger effect = lower value 1.04 | S. cerevisiae deletion strains, locus YPL078C, strain atp4, stronger effect = lower value 1.03 | S. cerevisiae deletion strains, locus YPL106C, strain sse1, stronger effect = lower value 1 | S. cerevisiae deletion strains, locus YPL240C, strain hsp82, stronger effect = lower value 1.03 | S. cerevisiae deletion strains, locus YPL241C, strain CIN2, stronger effect = lower value 0.996 | S. cerevisiae deletion strains, locus YPL256C, strain CLN2, stronger effect = lower value 0.943 | S. cerevisiae deletion strains, locus YPR119W, strain clb2, stronger effect = lower value 1 | S. cerevisiae deletion strains, locus YPR141C, strain kar3, stronger effect = lower value 0.968 | S. cerevisiae deletion strains, locus YPR163C, strain tif3, stronger effect = lower value 0.999 | S. cerevisiae deletion strains, locus YPR167C, strain met16, stronger effect = lower value 0.99 | S. cerevisiae deletion strains, strain wtn01, stronger effect = lower value 0.998 | S. cerevisiae strains, strain wild type, stronger effect = lower value 0.999
